This note sets out measurements from PubChem BioAssay (Tox21).

Assay [1] is described as follows: qHTS RealTime-Glo MT Cell Viability Assay in HEK293 cells - 0 hour (AID 1224880). Further: top concentration of the series differs between compounds; nearly all actives have a fitted effect of over 45% in size. The method in brief: (§1)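 Kinetic, non-lysing viability readout. Seed HEK293 (600/well) with reagent, incubate 5 h at 37 C/5% CO2, pin 23 nL compound in DMSO, incubate at 37 C, read luminescence at 0, 8, 16, 24, 32, 40 h.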
A short description of assay [2]: A CellTox Green Cytotoxicity Assay to monitor cytotoxicity in HEK293 cells - 32 hour (AID 1224881). Further: nearly all actives have a fitted effect of over 40% in size. Further: potency means the concentration at half of the fitted maximal effect. The method in brief: (§2)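 Real-time, in one plate: 600 HEK293 cells/well with dead-cell DNA dye, pinned compound after 5 h, 37 C incubation over 40 h; viable cells give no appreciable fluorescence.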
The nature of assay [3]: A CellTox Green Cytotoxicity Assay to monitor cytotoxicity in HepG2 cells - 0 hour (AID 1224882). Further: nearly all actives have a fitted effect of over 35% in size. Further: potency means the concentration at half of the fitted maximal effect. The method in brief:
(§3)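 Cytotoxicity was tracked as dead-cell DNA fluorescence in HepG2 cells treated with test compounds at 37 C; each time-point value comes from one kinetic series spanning 0, 8, 16, 24, 32 and 40 h.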

Assay [4] in a line: A CellTox Green Cytotoxicity Assay to monitor cytotoxicity in HepG2 cells - 32 hour (AID 1224883). Further: nearly all actives have a fitted effect of over 50% in size. Further: potency means the concentration at half of the fitted maximal effect. Put shortly: as §3
The nature of assay [5]: A CellTox Green Cytotoxicity Assay to monitor cytotoxicity in HEK293 cells - 8 hour (AID 1224884). Further: nearly all actives have a fitted effect of over 35% in size. Further: potency means the concentration at half of the fitted maximal effect. Put shortly:
as §2

Assay [6] is described as follows: qHTS RealTime-Glo MT Cell Viability Assay in HEK293 cells - 24 hour (AID 1224886). Further: top concentration of the series differs between compounds; nearly all actives have a fitted effect of over 50% in size. Put shortly:
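HEK293 cells seeded with NanoLuc/prosubstrate reagent, rested 5 h at 37 C, then dosed and kept at 37 C up to 40 h. Nonlytic real-time luminescence from viable cells read at 0, 8, 16, 24, 32 and 40 h.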
A general note: qHTS replaces the single test concentration by a dilution series.

Assay [7] in a line: qHTS RealTime-Glo MT Cell Viability Assay in HEK293 cells - 8 hour (AID 1224887). Further: nearly all actives have a fitted effect of over 50% in size. Further: potency means the concentration at half of the fitted maximal effect. The method in brief: as §1
A short description of assay [8]: A CellTox Green Cytotoxicity Assay to monitor cytotoxicity in HEK293 cells - 16 hour (AID 1224888). Further: nearly all actives have a fitted effect of over 35% in size. The method in brief: as §2
Assay [9] can be described thus: qHTS RealTime-Glo MT Cell Viability Assay in HepG2 cells - 0 hour (AID 1224889). Further: nearly all actives have a fitted effect of over 50% in size. Put shortly:
(§4)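 HepG2 cells (600/well) were dispensed with RealTime-Glo reagents, incubated 5 h at 37 °C, then treated with compounds in DMSO for up to 40 h. Nonlytic NanoLuc luminescence reflecting viable cells was read at each stated time point.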

Assay [10] can be described thus: A CellTox Green Cytotoxicity Assay to monitor cytotoxicity in HepG2 cells - 8 hour (AID 1224890). Further: nearly all actives have a fitted effect of over 45% in size. Further: potency means the concentration at half of the fitted maximal effect. Put shortly: as §3
Assay [11] in a line: qHTS assay to identify small molecule antagonists of the estrogen receptor alpha (ER-alpha) signaling pathway using the BG1 cell line in the presence of 0.1 nM 17-beta-estradiol - cell viability counter screen (AID 1259241). Further: nearly all actives have a fitted effect of over 40% in size. Put shortly: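 VM7Luc4E2 cells (endogenous full-length ER-alpha, 4xERE-luciferase), cultured 5 days in charcoal-stripped serum, exposed to compounds with 0.1 nM 17beta-estradiol (final) for 22 hr at 37C. Viability read in same wells as live-cell protease fluorescence after 30 min.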

The nature of assay [12]: qHTS assay to identify small molecule antagonists of the androgen receptor (AR) signaling pathway using the MDA cell line in the presence of 0.5 nM R1881 - cell viability counter screen (AID 1259242). Further: nearly all actives have a fitted effect of over 45% in size. Put shortly: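 Cells seeded at 3,000/well and allowed 5 hr at 37C, 0% CO2 before compound transfer and R1881 (0.5 nM final) addition; 16 hr later, live-cell protease fluorescence indicated cytotoxicity.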

Assay [13] deals with Estrogen receptor (Homo sapiens) (UniProt P03372). Briefly: qHTS assay to identify small molecule antagonists of the estrogen receptor alpha (ER-alpha) signaling pathway using the BG1 cell line in the presence of 0.1 nM 17-beta-estradiol (AID 1259244). Further: nearly all actives have a fitted effect of over 50% in size. Further: potency means the concentration at half of the fitted maximal effect. The method in brief:
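Luciferase signal from VM7Luc4E2 ERE-reporter cells, co-dosed with test compound and 0.1 nM final 17beta-estradiol for 22 h, read with ONE-Glo.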

Assay [14] is described as follows: qHTS assay to identify small molecule HDAC inhibitors (AID 1259364).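 Further: wild-type HCT-116 cells with endogenous class I/II HDAC activity; top concentration of the series differs between compounds; nearly all actives have a fitted effect of over 45% in size.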 Put shortly:
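HCT-116 wt cells, 1,500/well, overnight attach. Compounds (DMSO) 2 h, 37 °C. HDAC-Glo I/II, 30 min RT. Luminescence.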

A short description of assay [15]: qHTS assay to identify small molecule HDAC inhibitors - cell viability counter screen (AID 1259365). Put shortly:
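Wild-type HCT-116 cells, 1,500/well, cultured overnight, then compound-treated 2 h at 37 C. Viability measured as ATP luminescence with CellTiter-Glo after 30 min at room temperature.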

Assay [16] is described as follows: qHTS assay to identify small molecule agonists of the sonic hedgehog signaling (Shh) pathway - cell viability counter screen (AID 1259366). Further: nearly all actives have a fitted effect of over 50% in size. Further: potency means the concentration at half of the fitted maximal effect. The method in brief: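 NIH/3T3-derived Gli1-Luc reporter cells, 2,000 per well, received compound after 4 h and were treated about 23 h at 37C. Viability measured in the same wells by CellTiter-Fluor fluorescence after 1 h.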

A short description of assay [17]: qHTS assay to identify small molecule antagonists of the sonic hedgehog signaling (Shh) pathway - cell viability counter screen (AID 1259367). Further: nearly all actives have a fitted effect of over 55% in size. Further: potency means the concentration at half of the fitted maximal effect. The method in brief:
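Conditioned medium drove Shh signaling in 3T3 Gli1-Luc cells exposed to compounds at 37C and 5% CO2. Viability was determined from CellTiter-Fluor fluorescence, with reagent incubated 1 hr after 23 hr of treatment.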

A short description of assay [18]: qHTS RealTime-Glo MT Cell Viability Assay in HepG2 cells - 16 hour (AID 1224885). Further: nearly all actives have a fitted effect of over 50% in size. The method in brief: as §4
The target in assay [19] is Androgen receptor (Homo sapiens) (UniProt P10275). Briefly: qHTS assay to identify small molecule antagonists of the androgen receptor (AR) signaling pathway using the MDA cell line in the presence of 0.5 nM R1881 (AID 1259243). Further: nearly all actives have a fitted effect of over 50% in size. The method in brief:
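Luminescence from an AR/GR-responsive MMTV-luciferase construct in MDA-kb2 breast carcinoma cells, read 30 min after ONE-Glo, following 16 hr co-treatment with compounds and 0.5 nM R1881.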

Assay [20] in a line: qHTS assay to identify small molecule phospholipidosis (PLD) inducers (AID 1259344; active means well fitted curve in the direction sought with a large enough effect; an effect the other way counts as inactive or inconclusive). The method in brief:
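After 4 h attachment on collagen I, HepG2 cells were dosed with compound alongside LipidTOX Red, kept 24 h at 37 C, fixed, and imaged for lamellar phospholipid pits.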

Several values for one entry are separate records, joined by “and”; a condition that tells them apart may be missing. Identical values can stand only once. Records with an inconclusive call do not appear. Some compounds were tested as several samples or in several runs, with calls that do not always agree. Activity calls are given as the source filed them. Unless noted, the call rests on the fitted dose curve; in most records, active means well fitted curve in the direction sought with a large enough effect in the repeat runs; inconclusive means weak or mixed curves; inactive means no such curve, though single readings can be large; an effect the other way counts as inactive or inconclusive.

Sequence of Androgen receptor (Homo sapiens) (P10275 whole entry, looked up): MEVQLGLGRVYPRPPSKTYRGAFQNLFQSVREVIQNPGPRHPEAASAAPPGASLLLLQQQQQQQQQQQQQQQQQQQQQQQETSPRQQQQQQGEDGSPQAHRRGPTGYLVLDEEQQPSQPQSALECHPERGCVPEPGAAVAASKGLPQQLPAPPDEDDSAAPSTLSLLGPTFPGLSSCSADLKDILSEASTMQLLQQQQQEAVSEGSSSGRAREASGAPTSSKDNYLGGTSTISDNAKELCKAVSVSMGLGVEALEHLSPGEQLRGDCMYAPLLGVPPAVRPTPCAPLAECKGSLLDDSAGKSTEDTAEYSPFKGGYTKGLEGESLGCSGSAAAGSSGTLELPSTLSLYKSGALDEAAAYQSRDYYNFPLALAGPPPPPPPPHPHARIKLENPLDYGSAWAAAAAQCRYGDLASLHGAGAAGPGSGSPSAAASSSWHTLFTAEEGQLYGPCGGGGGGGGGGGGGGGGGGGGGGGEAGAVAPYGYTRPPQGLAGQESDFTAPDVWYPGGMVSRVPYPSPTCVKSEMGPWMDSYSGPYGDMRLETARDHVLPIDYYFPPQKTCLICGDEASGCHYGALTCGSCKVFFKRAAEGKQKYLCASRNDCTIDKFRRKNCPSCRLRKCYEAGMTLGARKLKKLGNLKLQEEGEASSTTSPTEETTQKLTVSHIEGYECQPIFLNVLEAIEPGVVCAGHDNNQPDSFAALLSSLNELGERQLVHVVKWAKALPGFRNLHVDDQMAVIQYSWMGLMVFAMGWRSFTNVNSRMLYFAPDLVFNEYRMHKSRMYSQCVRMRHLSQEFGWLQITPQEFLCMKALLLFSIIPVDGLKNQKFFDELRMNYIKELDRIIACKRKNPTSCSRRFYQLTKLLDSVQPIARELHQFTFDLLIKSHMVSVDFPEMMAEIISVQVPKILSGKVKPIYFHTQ
Sequence of Estrogen receptor (Homo sapiens) (P03372 whole entry, looked up): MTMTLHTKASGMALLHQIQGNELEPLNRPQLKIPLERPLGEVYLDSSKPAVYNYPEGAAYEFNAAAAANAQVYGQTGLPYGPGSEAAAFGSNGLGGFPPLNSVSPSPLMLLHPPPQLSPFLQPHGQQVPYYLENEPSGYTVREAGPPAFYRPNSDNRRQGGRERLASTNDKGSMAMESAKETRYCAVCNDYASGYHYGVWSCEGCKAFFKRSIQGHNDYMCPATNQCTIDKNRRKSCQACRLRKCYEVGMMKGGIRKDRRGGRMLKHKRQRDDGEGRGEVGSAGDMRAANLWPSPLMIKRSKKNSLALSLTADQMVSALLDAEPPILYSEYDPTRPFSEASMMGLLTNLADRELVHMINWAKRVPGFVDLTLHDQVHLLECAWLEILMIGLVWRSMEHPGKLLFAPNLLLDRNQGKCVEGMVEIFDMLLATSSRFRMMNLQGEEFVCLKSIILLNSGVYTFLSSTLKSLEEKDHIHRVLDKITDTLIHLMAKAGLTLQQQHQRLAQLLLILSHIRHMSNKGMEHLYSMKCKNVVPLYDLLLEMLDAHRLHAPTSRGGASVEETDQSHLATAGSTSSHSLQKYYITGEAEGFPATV

Take `O=[N+]([O-])C(CO)(CO)CO`: the Potency entry in assay [1], in [2], in [3], in assay [4], in assay [5] and in [6] was “inactive” in each case. The Potency result in assay [7], in assay [8], in [9], in [10], in [11] and in [12] was “inactive” each time. For the same compound, the Potency entry in [13] and in assay [14] was “inactive” in each case. In addition, the compound was classed as inactive in [15]. Besides, the Potency in assay [16] was 30.2 µM (active) and 48.6 µM (active); in assay [17], 214 nM (active) and inactive.
Consider `O=Nc1ccc(O)cc1`, for which the Potency result in [1], in [2], in assay [3], in assay [4], in assay [18] and in assay [6] was “inactive” each time. Moreover, the Potency entry in assay [8], in assay [9], in [10], in assay [11], in assay [12] and in [13] was “inactive” in each case. Further, the Potency result in assay [14], in assay [16] and in assay [17] was “inactive” in each case. Further, the Potency in assay [7] was 24 µM (active) and inactive. Moreover, the outcome in assay [19] and in assay [15] was inactive.
Regarding `CCCCCCCCCC(=O)O`, the Potency entry in [1], in assay [2], in assay [3], in assay [4], in assay [5] and in [6] was “inactive” each time. In addition, the Potency entry in assay [7], in assay [8], in assay [9], in assay [10], in [11] and in assay [12] was “inactive” in each case. Besides, the Potency entry in assay [14], in assay [16] and in assay [17] was “inactive” each time. Further, the outcome in [19], in assay [20] and in [15] was inactive.
In the case of `O=C(Cl)c1c(Cl)c(Cl)c(C(=O)Cl)c(Cl)c1Cl`, the Potency result in assay [1], in assay [2], in assay [3], in assay [4], in [5] and in assay [6] was “inactive” in each case. Besides, the Potency result in [7], in assay [8], in assay [9], in assay [10], in [11] and in assay [12] was “inactive” in each case. Further, the Potency entry in [13], in assay [14], in assay [16] and in [17] was “inactive” in each case. For the same compound, the call in [15] was inactive.
Regarding `O=S(=O)(O)c1cc(S(=O)(=O)O)c2c(N=Nc3ccccc3)c(O)ccc2c1`, the Potency result in [1], in assay [2], in [3], in [4], in [5] and in assay [18] was “inactive” in each case. Further, the Potency entry in assay [6], in assay [7], in assay [8], in assay [9], in [10] and in assay [13] was “inactive” throughout. Further, the Potency entry in [14] was “inactive”. Further, the result in assay [15] was inactive.
For the compound `COC(=O)c1ccc(C(=O)OC)cc1`, the Potency result in assay [1], in assay [2], in assay [3], in assay [5], in [18] and in assay [6] was “inactive” throughout. The Potency result in [7], in assay [8], in assay [9], in [10] and in assay [12] was “inactive” in each case. In addition, the Potency was 19.8 µM (active) and inactive in assay [4]; 6.19 µM (active) and inactive in assay [13]; 6.95 µM (active) and inactive in assay [16]; 2.2 µM (active) and inactive in [17]. Moreover, in assay [15], the compound was classed as inactive.
Take `Cc1ccc(C(=O)O)o1`: the Potency result in [1], in assay [2], in assay [3], in assay [4], in assay [5] and in assay [18] was “inactive” in each case. In addition, the Potency entry in [6], in [7], in assay [8], in [9], in assay [10] and in [11] was “inactive” each time. Besides, the Potency entry in assay [12], in assay [14], in assay [16] and in [17] was “inactive” in each case. The compound was classed as inactive in [15].
For the compound `C=C(C)C(=O)OCC(CC)(COC(=O)C(=C)C)COC(=O)C(=C)C`, the Potency result in assay [1], in assay [6], in [7], in assay [9], in assay [11] and in [12] was “inactive” throughout. In addition, the Potency entry in [14], in assay [16] and in [17] was “inactive” in each case. Moreover, the Potency entry was “inactive and 42.9 µM (active)” in assay [2]; “inactive and 42.9 µM (active)” in [3]; “inactive and 42.9 µM (active)” in [4]; “inactive and 24.1 µM (active)” in [5]; “inactive and 42.9 µM (active)” in assay [10]. Further, the call in [15] was inactive.
